Measurements reported in the supplement of paper PMC10646978.
± gives the standard deviation.

Tests used:
Conditions in all cases: modulator concentration 10 µM
[1] = tested on: RAW-Dual (murine macrophage reporter line); test: NF-kB reporter (SEAP) activity fold change vs agonist alone; higher = enhanced NF-kB activity
In short: (§1)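 In 384-well plates holding 50 000 RAW-Dual murine macrophage reporter cells per well, compound at 10 μM final was pre-incubated for 1 hour at 37 °C, after which a PRR agonist was added overnight. Supernatant SEAP read with QUANTI-Blue at 620 nm absorbance reported NF-κB, and Lucia luciferase read with QUANTI-Luc luminescence reported IRF. Fold change values come from dividing each reporter signal by the mean of agonist-only control wells on the same plate, averaged over replicate plates with propagated errors.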

[2] = tested on: RAW-Dual (murine macrophage reporter line); test: IRF reporter (Lucia luciferase) activity fold change vs agonist alone; higher = enhanced IRF activity
In short: as §1

[3] = tested on: RAW-Dual (murine macrophage reporter line); test: viability score (confluency relative to resting cells, overnight) (fraction); higher = more viable, active = viable (0.7 or more)
In short: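 Compound was added at a final 10 μM to RAW-Dual macrophages in 384-well plates and left overnight. Confluency was imaged with IncuCyte, and two masks were generated in IncuCyte software over all imaged wells. Each viability score is confluency relative to resting cells, and a compound met the cutoff only when both masks were above 70% of resting cells.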

[4] = agonist: CpG ODN 1826 0.5 ug/mL

| SMILES | NF-kB reporter [1, 4] | NF-kB reporter ([1]; agonist: LPS 0.1 ug/mL) | NF-kB reporter ([1]; agonist: MPLA […]) | IRF reporter ([2]; agonist: 3'3'-cGAMP 10 ug/mL) | IRF reporter ([2]; agonist: LPS 0.1 ug/mL) | IRF reporter ([2]; agonist: MPLA […]) | viability score [3] |
| --- | --- | --- | --- | --- | --- | --- | --- |
| Cc1c(C(=O)OC(C)C)sc(NC(=O)C(F)(F)F)c1C(=O)OC(C)C | 1.4 ± 0.08 | 1.01 ± 0.076 | 1.05 ± 0.032 | 0.781 ± 0.028 | 0.937 ± 0.067 | 1.19 ± 0.22 | 0.993 (active) |
| CCN(CC)c1ccc(C=NNC(=O)c2ccncc2)c(O)c1 | 2.56 ± 0.2 | 1.66 ± 0.13 | 5.41 ± 0.24 | 0.888 ± 0.12 | 1.29 ± 0.084 | 1.35 ± 0.14 | 0.695 (inactive) |
| CCSc1nnc(NC(=O)C2CC3CCC2C3)s1 (stereo not drawn) | 0.941 ± 0.058 | 0.969 ± 0.06 | 0.884 ± 0.06 | 1.29 ± 0.098 | 1.4 ± 0.092 | 1.09 ± 0.1 | 0.94 (active) |
| O=S(=O)(C=Cc1ccccc1)NCc1ccccc1 | 0.933 ± 0.15 | 1.03 ± 0.083 | 0.953 ± 0.085 | 1.03 ± 0.028 | 1.28 ± 0.13 | 1.61 ± 0.37 | 0.97 (active) |
| Cl.Cl.OCCN1CCN(CC/C=C2/c3ccccc3Sc3ccc(C(F)(F)F)cc32)CC1 | 1.01 ± 0.046 | 1.03 ± 0.13 | 1.04 ± 0.1 | 0.959 ± 0.058 | 1.13 ± 0.23 | 1.22 ± 0.28 | 1.02 (active) |
| Cc1ccc(C(CNC(=O)NC2CCCC2)OCCO)cc1 (stereo not drawn) | 0.622 ± 0.072 | 1.08 ± 0.1 | 0.808 ± 0.047 | 0.944 ± 0.075 | 1.07 ± 0.1 | 1.1 ± 0.27 | 1.01 (active) |
| CS(=O)(=O)O.Cc1ccc(N(CC2=NCCN2)c2cccc(O)c2)cc1 | 0.981 ± 0.19 | 1.03 ± 0.34 | 0.957 ± 0.09 | 0.628 ± 0.019 | 1.09 ± 0.28 | 1.04 ± 0.08 | 1 (active) |
| O=C(C=Cc1ccccc1)NC(NC(=S)Nc1cccc2cccnc12)C(Cl)(Cl)Cl (stereo not drawn) | 0.507 ± 0.089 | 0.575 ± 0.067 | 0.624 ± 0.048 | 0.452 ± 0.027 | 1.01 ± 0.1 | 1.13 ± 0.25 | 1.01 (active) |
| Oc1c(Cl)cc(Cl)cc1C=Nc1cc(Cl)cc(Cl)c1 | 0.734 ± 0.14 | 0.915 ± 0.076 | 0.761 ± 0.066 | 0.437 ± 0.019 | 1.05 ± 0.1 | 1.09 ± 0.14 | 0.734 (active) |
| COc1cc(=O)n(C)cc1C(=O)Nc1cccnc1 | 1.06 ± 0.065 | 0.817 ± 0.13 | 1.06 ± 0.065 | 0.943 ± 0.064 | 0.899 ± 0.17 | 0.915 ± 0.25 | 0.967 (active) |
| N#CC(=Cc1cn(Cc2ccccc2Cl)c2ccccc12)c1nn(CCO)c(N)c1C#N | 0.919 ± 0.077 | 0.959 ± 0.053 | 0.91 ± 0.058 | 0.909 ± 0.063 | 1.18 ± 0.17 | 0.936 ± 0.058 | 1.02 (active) |
| NC(=O)C1CCCN1c1ncccc1C(F)(F)F (stereo not drawn) | 1.16 ± 0.068 | 1.09 ± 0.089 | 0.994 ± 0.028 | 1.01 ± 0.088 | 1.06 ± 0.063 | 1.01 ± 0.1 | 0.997 (active) |
| CC1(C)CC(=O)C2=C(C1)OC(N)=C(C#N)C21CCCC1 | 1.04 ± 0.18 | 0.94 ± 0.08 | 0.933 ± 0.072 | 0.91 ± 0.025 | 1.13 ± 0.15 | 1.3 ± 0.13 | 1 (active) |
| O=c1cc2c(nn1CC1CCN(CC3(O)CCOCC3)CC1)CCCC2 | 1.08 ± 0.1 | 0.988 ± 0.099 | 0.918 ± 0.066 | 1.08 ± 0.063 | 1.21 ± 0.075 | 1.04 ± 0.17 | 1.01 (active) |
| O=C(NCCN1CCOCC1)c1ccccc1Br | 0.967 ± 0.081 | 1.13 ± 0.089 | 0.952 ± 0.035 | 1.02 ± 0.15 | 1.13 ± 0.12 | 0.897 ± 0.18 | 0.997 (active) |
| Brc1ccc2[nH]cc(-c3nnc4ccc5ccccc5n34)c2c1 | 0.644 ± 0.051 | 0.877 ± 0.042 | 1.7 ± 0.35 | 0.971 ± 0.051 | 1.4 ± 0.1 | 2.08 ± 0.22 | 0.973 (active) |
| CC(=NN1CCN(Cc2cccc3ccccc23)CC1)c1ccc(Br)cc1 | 1.08 ± 0.12 | 1.04 ± 0.071 | 1.08 ± 0.044 | 1 ± 0.13 | 1.05 ± 0.12 | 1.11 ± 0.29 | 1 (active) |
| CCOc1ccc(NC(=O)N2C3C=CCC2CC3)cc1 (stereo not drawn) | 1.09 ± 0.42 | 0.941 ± 0.055 | 1.04 ± 0.075 | 0.943 ± 0.054 | 0.921 ± 0.13 | 1.1 ± 0.1 | 0.814 (active) |
| CC1(C)COC(=O)C1=NNc1ccc([N+](=O)[O-])cc1 | 1.02 ± 0.1 | 1.09 ± 0.073 | 1.03 ± 0.039 | 1.03 ± 0.21 | 1.05 ± 0.13 | 1.18 ± 0.1 | 0.998 (active) |
| COC(=O)C1=C(C)NC(C)=C(C(=O)OCCN2CCN(C(c3ccccc3)c3ccccc3)CC2)C1c1cccc([N+](=O)[O-])c1 (stereo not drawn) | 0.231 ± 0.038 | 0.631 ± 0.07 | 0.89 ± 0.051 | 0.138 ± 0.0049 | 0.949 ± 0.11 | 1.1 ± 0.11 | 0.966 (active) |
| N=C(N)Nc1nc(CSCCC(=N)NS(N)(=O)=O)cs1 | 1.09 ± 0.1 | 0.992 ± 0.059 | 1.06 ± 0.039 | 0.967 ± 0.064 | 0.898 ± 0.036 | 1.02 ± 0.088 | 0.995 (active) |
| O=C(Cc1ccc([N+](=O)[O-])cc1)NN=Cc1cccnc1 | 1.05 ± 0.083 | 1.02 ± 0.074 | 0.972 ± 0.041 | 0.86 ± 0.066 | 1.09 ± 0.053 | 1.03 ± 0.14 | 1 (active) |
| CCC(=O)N1CCCC1c1nc2ccccc2n1CCOc1ccc(Cl)cc1 (stereo not drawn) | 0.717 ± 0.18 | 1.15 ± 0.063 | 1.2 ± 0.095 | 0.967 ± 0.097 | 0.992 ± 0.21 | 1.1 ± 0.1 | 0.996 (active) |
| O=c1oc2c(O)c(O)cc3c(=O)oc4c(O)c(O)cc1c4c23 | 1.05 ± 0.32 | 0.944 ± 0.051 | 0.963 ± 0.1 | 0.85 ± 0.055 | 1.11 ± 0.12 | 1.1 ± 0.22 | 0.997 (active) |
